This is a sample that favours compounds with a hit; in the whole collection about 4.2% have one here.
AHR act: AHR activators, primary screen, cell-based, luminescence, luciferase reporter, human. Aryl hydrocarbon receptor (Homo sapiens), P35869. AHR-responsive luciferase reporter cells. activation, % at 5 µM. 320,000 compounds, 2.5% hits; in the data active means activation above about 47%;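 further: 0% = vehicle wells and 100% = reference agonist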
Wnt act: Wnt/beta-catenin pathway activators, primary screen, cell-based, plate reader, single point; Wnt/beta-catenin reporter cell assay, activator; activation, % at 9.35 µM; AID 743398, 2014; 300,000 compounds, 1.2% hits; in the data active means activation above about 30%, passing the limit was not always enough; inconclusive means no clear call, values can overlap the other calls;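 further: 0% = neutral control wells and 100% = positive control wells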
MITF act: activators of MITF-driven TRPM1 promoter reporter, primary screen, cell-based, SK-MEL-5, luciferase, single point | SK-MEL-5 TRPM1-promoter luciferase, 24 h; % of positive control, neutral wells = 0 | 300,000 compounds, 0.75% hits | activation, % at 12.5 µM | AID 588334, 2011;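 active means mean activation of at least 80% with every replicate also reaching 80%; inconclusive means mean reaches 80% but some replicate falls short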;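 further: 0% = neutral control wells and 100% = parthenolide positive control wells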
esBAF inh: Bmi1 luciferase reporter increase in mESCs, primary screen, esBAF inhibitor project, mouse ES cells, Bmi1 luciferase knock-in, single point; 24 h; 100% = twice the neutral-well signal; reporter increase, % at 12.5 µM; 350,000 compounds, 2% hits; in the data active means activation above about 40%; inconclusive means no clear call, values can overlap the other calls;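 further: 0% = median of the plate's neutral control wells and 100% = double that signal; a rise in the Bmi1 reporter signal indicates esBAF inhibition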
FXN GAA850 act: FXN promoter activators, primary screen, cell-based, luciferase luminescence, HEK293 lucGAA850 | AID 540364, 2011 | activation, % at 6 µM | 360,000 compounds, 0.56% hits | HEK293 lucGAA850 FXN promoter luciferase reporter, 24 h; percent of 10 µM SAHA response;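 active means activation above the average of all compounds screened plus 3 SD, cutoff fixed separately per campaign, cut at about 7.5% in these data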;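 further: 0% = DMSO wells and 100% = 10 µM SAHA wells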
AHR act confirm: AHR activators, confirmation, cell-based, luminescence, luciferase reporter, human; shares compounds with AHR act; human cells, AHR-responsive luciferase reporter; activation, % at 9 µM; 2,300 compounds, 87% hits; in the data active means activation above about 49%;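 further: HepG2 hepatoma cells carrying a DRE-driven firefly luciferase reporter; 0% = vehicle wells and 100% = reference agonist wells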
PXR act counter: human PXR activators, counter-screen for AHR activator project, cell-based, luciferase luminescence; activation, % at 11.6 µM; shares compounds with AHR act; 2,300 compounds, 88% hits; cell-based PXR reporter; in the data active means activation above about 11%;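 further: human hepatoma DPX-2 cells expressing full-length human PXR; 0% = DMSO and 100% = reference agonist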
Target sequence (O75469 whole entry, looked up): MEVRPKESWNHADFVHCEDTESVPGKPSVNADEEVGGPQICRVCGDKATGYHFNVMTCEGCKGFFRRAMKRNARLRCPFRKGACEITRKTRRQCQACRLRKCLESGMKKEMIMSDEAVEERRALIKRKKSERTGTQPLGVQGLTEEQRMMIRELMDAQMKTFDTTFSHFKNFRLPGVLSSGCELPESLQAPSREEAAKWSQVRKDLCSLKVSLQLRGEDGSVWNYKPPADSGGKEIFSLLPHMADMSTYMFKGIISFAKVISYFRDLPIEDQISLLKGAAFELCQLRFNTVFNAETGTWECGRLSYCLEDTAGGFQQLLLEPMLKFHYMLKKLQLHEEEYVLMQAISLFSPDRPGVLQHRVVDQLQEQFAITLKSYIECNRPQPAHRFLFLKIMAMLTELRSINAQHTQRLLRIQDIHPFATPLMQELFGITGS
An asterisk follows results filed as active; ? = inconclusive; nt = no result shown.

SMILES	AHR act	Wnt act	MITF act	esBAF inh	FXN GAA850 act	AHR act confirm	PXR act counter
O=C(CCC1CCCN(C(=O)c2ccncc2)C1)NCc1ccc(F)c(F)c1 (stereo unspecified)	2	-1	1	nt	-1	nt	nt
COc1cccc(C(=O)O/N=C(\N)c2ccc([N+](=O)[O-])cc2)c1	79*	nt	15	55*	1	75*	nt
CN1C(=O)c2cc(NC(=O)c3cccs3)ccc2OC[C@H]2O[C@@H](CC(=O)N3CCCCC3)CC[C@@H]21	nt	nt	nt	2	nt	nt	nt
O=C(C[C@H]1C[C@H]2c3cc(NC(=O)Cc4ccncc4)ccc3O[C@H]2[C@H](CO)O1)NCc1cccc(F)c1	nt	nt	nt	8	nt	nt	nt
Cc1ccc2nsnc2c1NC(=S)NC(=O)c1ccco1	97*	0	-23	nt	5	111*	15*
CO[C@@H]1CN(C)C(=O)c2cccc(C#N)c2OCC[C@@H]2CC[C@@H](OC)[C@@H](CN(C)C(=O)[C@H]1C)O2	nt	nt	nt	2	nt	nt	nt
Cc1ccc(C(=O)c2oc3ccccc3c2N)cc1	113*	nt	32	88*	5	138*	22*
COc1ccc(N2CCN(C(=O)c3ccc4[nH]c(C)c(C)c4c3)CC2)cc1	4	-2	8	1	0	nt	nt
Oc1ccc(N=Nc2ccc(Br)cc2)c(O)c1	89*	1	57	17	0	61*	9
COc1cc(NC(=O)c2ccc(F)cc2)c(OC)cc1NC(=O)CN1CCCCC1	40	2	6	0	2	nt	nt
O=C(NN=C1CCCCCC1)c1c[nH]c2ccccc12	91*	2	-10	nt	3	7	6
O=C(NCc1ccc2c(c1)OCO2)c1ccccc1	3	0	13	nt	0	nt	nt
COc1cc(C2Nc3ccccc3C(=O)N2c2ccc(Cl)cc2)c(Cl)cc1OCC(=O)O (stereo unspecified)	116*	48*	71	nt	5	89*	15*
COC(=O)[C@@H]1[C@@H](CO)[C@@H]2Cn3c(ccc(-c4ccccc4)c3=O)[C@@H]2N1Cc1ccccc1F	nt	nt	nt	3	nt	nt	nt
O=C(Cc1ccccc1)N1CC[C@H]2[C@H](CO)Nc3ccc(Br)cc3[C@H]21	nt	nt	nt	-4	nt	nt	nt
COc1ccc(NC(=O)Nc2ccc3c(c2)[C@H]2C[C@H](CC(=O)N4CCc5ccccc5C4)O[C@H](CO)[C@H]2O3)cc1	nt	nt	nt	18	nt	nt	nt
CS(=O)(=O)Nc1cccc(-c2cnc3ccccc3n2)c1	88*	15	98*	32	5	120*	8
C/C(=C\C(=S)Nc1ccccc1)Nc1cccc2ccccc12	94*	7	-8	nt	2	28	17*
CCOc1ccc(Nc2nc3ccccc3n3nnnc23)cc1	132*	-1	nt	18	2	85*	16*
Cc1ncc(CO)c(/C=N/Nc2ccc(C(F)(F)F)cn2)c1O	81*	-1	-54	nt	-6	2	15*
NNc1nc2c(-c3ccc(F)cc3)nnn2c2ccccc12	102*	39*	43	33	6	128*	35*
COC(=O)c1c(NC(=O)c2ccoc2C)sc2c1CCC2	12	-9	4	nt	1	nt	nt
COc1ccc(Nc2nc(N)nc(CSc3nnc(N)s3)n2)cc1	112*	nt	nt	10	4	110*	15*
CCC(C)Nc1nc(N)c([N+](=O)[O-])c(Nc2cc(OC)ccc2OC)n1 (stereo unspecified)	80*	-2	-9	-1	3	127*	76*
COc1ccc(S(=O)(=O)Nc2cccc3ccc(O)cc23)cc1	5	-11	nt	nt	0	nt	nt
SMILES	AHR act	Wnt act	MITF act	esBAF inh	FXN GAA850 act	AHR act confirm	PXR act counter
C[C@H](CO)N1C[C@H](C)[C@H](CN(C)C)Oc2cc(C#CC3(O)CCCC3)ccc2S1(=O)=O	nt	nt	nt	-8	nt	nt	nt
Cc1ccsc1C1NC(=O)c2c(sc3c2CCN(C)C3)N1 (stereo unspecified)	92*	7	38	20	-1	54*	17*
O=c1[nH]c2ccccc2nc1N1CCOCC1	5	-7	6	-7	-2	nt	nt
CCCc1c(C(=O)Nc2ccc(N3CCOCC3)cc2)cnn1-c1ccccc1	83*	0	nt	nt	2	102*	12*
CC(=O)c1ccc(NC(=O)N2CCc3ccccc3C2)cc1	1	16	78	nt	7	nt	nt
Fc1ccc(/C=N/NC(=S)Nc2cccnc2)cc1F	99*	1	12	nt	2	92*	14*
O=C(NN=C1CCC(c2ccccc2)CC1)c1ccccc1-n1cccc1 (stereo unspecified)	117*	0	-2	nt	2	4	9
CC=Cc1ccc2n(c1=O)C[C@H]1[C@H](CO)[C@@H](C(=O)Nc3ccccc3)[C@@H]2N1C(=O)CC1CC1 (mixture of isomers)	nt	nt	nt	-3	nt	nt	nt
O=C(NNC(=O)c1sccc1-n1cccc1)Nc1ccccc1	92*	-3	-11	nt	1	126*	61*
CCOc1ccc(NC(=O)c2cc(Cl)nc3ccccc23)cc1	95*	-4	nt	nt	0	91*	11*
Clc1cccc2sc(N3CCN(c4ccccc4)CC3)nc12	122*	9	-4	nt	4	112*	17*
CO[C@H]1CN(C)C(=O)c2ccc(NC(=O)C3CCCC3)cc2OC[C@@H](C)N(C(=O)CC2CC2)C[C@H]1C	nt	nt	nt	1	nt	nt	nt
COc1ccccc1-c1nnc(N)s1	1	0	-2	nt	1	nt	nt
CCCc1cn(CC[C@@H]2CC[C@@H](NC(=O)C3CC3)[C@@H](CO)O2)nn1	nt	nt	nt	-2	nt	nt	nt
c1ccc(OCCOCCSc2ncccn2)cc1	32	nt	28	13	5	nt	nt
Brc1ccc(CSc2ccc3nnc(-c4cccnc4)n3n2)cc1	34	11	7	nt	3	nt	nt
O=C(CN1C(=O)S/C(=C/c2ccc(N3CCOCC3)cc2)C1=O)N1CCOCC1	2	9	28	nt	5	nt	nt
CC(C)NC(=O)COc1ccc(S(=O)(=O)N2CCCC2)cc1	87*	0	nt	9	2	-3	16*
Cn1c(N)c(C(=O)Nc2ccccc2F)sc1=S	115*	4	nt	nt	1	105*	nt
O=c1c(/C=N/O)coc2ccc3ccccc3c12	84*	5	6	24	2	18	6
